According to the supplement of paper PMC11732987, “Enantioselective OTUD7B fragment discovery through chemoproteomics screening and high-throughput optimisation” (Communications Chemistry, 2025):

Columns and labels:
Test in all cases: log2 ratio of Biotin-Ahx-Ub-VS probe labelling (fragment/DMSO); higher = less target engagement (more negative = stronger competition), active = hit call of the paper (q ≤ 0.05, log2 ratio ≤ -1)
Details in all cases: compound concentration: 200 uM; treatment time: 3 h
USP19 = target: T1, USP19 (UniProt O94966)
T1 sequence (whole entry): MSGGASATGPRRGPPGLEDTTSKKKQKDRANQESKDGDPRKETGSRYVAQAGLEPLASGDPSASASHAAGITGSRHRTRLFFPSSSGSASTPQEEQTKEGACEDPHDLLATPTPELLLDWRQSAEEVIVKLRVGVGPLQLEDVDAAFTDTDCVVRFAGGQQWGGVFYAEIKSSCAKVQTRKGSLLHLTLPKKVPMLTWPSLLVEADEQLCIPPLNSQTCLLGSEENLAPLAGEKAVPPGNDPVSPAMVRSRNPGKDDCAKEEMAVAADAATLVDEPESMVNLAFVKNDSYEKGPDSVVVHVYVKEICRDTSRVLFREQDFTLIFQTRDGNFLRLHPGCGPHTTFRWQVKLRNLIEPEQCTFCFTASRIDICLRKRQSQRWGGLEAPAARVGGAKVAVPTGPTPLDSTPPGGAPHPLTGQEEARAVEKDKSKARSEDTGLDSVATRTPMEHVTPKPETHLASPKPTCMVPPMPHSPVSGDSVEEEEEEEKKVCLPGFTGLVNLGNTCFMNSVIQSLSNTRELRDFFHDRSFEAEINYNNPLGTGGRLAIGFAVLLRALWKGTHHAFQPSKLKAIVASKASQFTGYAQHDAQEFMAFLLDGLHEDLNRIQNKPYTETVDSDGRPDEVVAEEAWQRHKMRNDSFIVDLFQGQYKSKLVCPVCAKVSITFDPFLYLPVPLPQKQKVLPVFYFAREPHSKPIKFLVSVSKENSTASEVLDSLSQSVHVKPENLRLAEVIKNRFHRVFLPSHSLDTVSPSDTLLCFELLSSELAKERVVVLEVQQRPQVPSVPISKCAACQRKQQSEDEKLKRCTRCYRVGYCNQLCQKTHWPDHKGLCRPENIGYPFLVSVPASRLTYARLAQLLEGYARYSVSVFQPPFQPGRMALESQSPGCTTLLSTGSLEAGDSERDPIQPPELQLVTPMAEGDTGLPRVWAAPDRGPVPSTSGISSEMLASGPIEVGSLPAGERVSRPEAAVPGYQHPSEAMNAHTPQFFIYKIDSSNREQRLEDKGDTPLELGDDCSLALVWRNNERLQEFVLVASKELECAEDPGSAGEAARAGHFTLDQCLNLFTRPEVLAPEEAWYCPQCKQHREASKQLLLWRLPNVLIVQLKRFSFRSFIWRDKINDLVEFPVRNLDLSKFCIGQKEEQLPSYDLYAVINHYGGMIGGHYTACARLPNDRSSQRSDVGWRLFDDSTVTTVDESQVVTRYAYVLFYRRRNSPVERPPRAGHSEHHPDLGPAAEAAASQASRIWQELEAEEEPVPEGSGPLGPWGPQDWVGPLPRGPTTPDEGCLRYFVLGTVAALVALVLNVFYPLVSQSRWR
Outline: (§1)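 Triplicate samples of HEK293T lysate, 495 µg each, received fragment at 200 µM or vehicle for 3 h, followed by Biotin-Ahx-Ub-VS (0.5 µM final) for 1 h. After NeutrAvidin enrichment of labelled DUBs and LysC/trypsin digestion, peptides were run by diaPASEF LC-MS/MS. The values are average log2 fragment/vehicle ratios from global-median-normalised Spectronaut label-free quantities, tested by unpaired t-test on proteins having ≥2 unique peptides.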

USP22 = target: T2, USP22 (UniProt Q9UPT9)
T2 sequence (whole entry): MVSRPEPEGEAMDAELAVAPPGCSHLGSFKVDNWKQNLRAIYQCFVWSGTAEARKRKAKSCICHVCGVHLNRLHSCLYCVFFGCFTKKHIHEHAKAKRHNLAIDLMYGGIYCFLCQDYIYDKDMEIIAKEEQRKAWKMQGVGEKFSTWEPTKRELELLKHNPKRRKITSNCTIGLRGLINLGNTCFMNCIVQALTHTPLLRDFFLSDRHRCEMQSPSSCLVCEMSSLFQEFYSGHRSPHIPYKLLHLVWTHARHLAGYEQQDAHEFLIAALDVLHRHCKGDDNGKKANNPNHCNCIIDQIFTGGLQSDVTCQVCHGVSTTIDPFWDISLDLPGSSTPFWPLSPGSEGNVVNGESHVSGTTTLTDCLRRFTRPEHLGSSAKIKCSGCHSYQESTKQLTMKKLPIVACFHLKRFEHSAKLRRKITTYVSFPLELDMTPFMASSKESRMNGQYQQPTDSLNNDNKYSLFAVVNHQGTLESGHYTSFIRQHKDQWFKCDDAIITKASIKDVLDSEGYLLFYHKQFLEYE
Outline: as §1

USP24 = USP24 (UniProt Q9UPU5)
USP24, sequence (Q9UPU5 whole entry): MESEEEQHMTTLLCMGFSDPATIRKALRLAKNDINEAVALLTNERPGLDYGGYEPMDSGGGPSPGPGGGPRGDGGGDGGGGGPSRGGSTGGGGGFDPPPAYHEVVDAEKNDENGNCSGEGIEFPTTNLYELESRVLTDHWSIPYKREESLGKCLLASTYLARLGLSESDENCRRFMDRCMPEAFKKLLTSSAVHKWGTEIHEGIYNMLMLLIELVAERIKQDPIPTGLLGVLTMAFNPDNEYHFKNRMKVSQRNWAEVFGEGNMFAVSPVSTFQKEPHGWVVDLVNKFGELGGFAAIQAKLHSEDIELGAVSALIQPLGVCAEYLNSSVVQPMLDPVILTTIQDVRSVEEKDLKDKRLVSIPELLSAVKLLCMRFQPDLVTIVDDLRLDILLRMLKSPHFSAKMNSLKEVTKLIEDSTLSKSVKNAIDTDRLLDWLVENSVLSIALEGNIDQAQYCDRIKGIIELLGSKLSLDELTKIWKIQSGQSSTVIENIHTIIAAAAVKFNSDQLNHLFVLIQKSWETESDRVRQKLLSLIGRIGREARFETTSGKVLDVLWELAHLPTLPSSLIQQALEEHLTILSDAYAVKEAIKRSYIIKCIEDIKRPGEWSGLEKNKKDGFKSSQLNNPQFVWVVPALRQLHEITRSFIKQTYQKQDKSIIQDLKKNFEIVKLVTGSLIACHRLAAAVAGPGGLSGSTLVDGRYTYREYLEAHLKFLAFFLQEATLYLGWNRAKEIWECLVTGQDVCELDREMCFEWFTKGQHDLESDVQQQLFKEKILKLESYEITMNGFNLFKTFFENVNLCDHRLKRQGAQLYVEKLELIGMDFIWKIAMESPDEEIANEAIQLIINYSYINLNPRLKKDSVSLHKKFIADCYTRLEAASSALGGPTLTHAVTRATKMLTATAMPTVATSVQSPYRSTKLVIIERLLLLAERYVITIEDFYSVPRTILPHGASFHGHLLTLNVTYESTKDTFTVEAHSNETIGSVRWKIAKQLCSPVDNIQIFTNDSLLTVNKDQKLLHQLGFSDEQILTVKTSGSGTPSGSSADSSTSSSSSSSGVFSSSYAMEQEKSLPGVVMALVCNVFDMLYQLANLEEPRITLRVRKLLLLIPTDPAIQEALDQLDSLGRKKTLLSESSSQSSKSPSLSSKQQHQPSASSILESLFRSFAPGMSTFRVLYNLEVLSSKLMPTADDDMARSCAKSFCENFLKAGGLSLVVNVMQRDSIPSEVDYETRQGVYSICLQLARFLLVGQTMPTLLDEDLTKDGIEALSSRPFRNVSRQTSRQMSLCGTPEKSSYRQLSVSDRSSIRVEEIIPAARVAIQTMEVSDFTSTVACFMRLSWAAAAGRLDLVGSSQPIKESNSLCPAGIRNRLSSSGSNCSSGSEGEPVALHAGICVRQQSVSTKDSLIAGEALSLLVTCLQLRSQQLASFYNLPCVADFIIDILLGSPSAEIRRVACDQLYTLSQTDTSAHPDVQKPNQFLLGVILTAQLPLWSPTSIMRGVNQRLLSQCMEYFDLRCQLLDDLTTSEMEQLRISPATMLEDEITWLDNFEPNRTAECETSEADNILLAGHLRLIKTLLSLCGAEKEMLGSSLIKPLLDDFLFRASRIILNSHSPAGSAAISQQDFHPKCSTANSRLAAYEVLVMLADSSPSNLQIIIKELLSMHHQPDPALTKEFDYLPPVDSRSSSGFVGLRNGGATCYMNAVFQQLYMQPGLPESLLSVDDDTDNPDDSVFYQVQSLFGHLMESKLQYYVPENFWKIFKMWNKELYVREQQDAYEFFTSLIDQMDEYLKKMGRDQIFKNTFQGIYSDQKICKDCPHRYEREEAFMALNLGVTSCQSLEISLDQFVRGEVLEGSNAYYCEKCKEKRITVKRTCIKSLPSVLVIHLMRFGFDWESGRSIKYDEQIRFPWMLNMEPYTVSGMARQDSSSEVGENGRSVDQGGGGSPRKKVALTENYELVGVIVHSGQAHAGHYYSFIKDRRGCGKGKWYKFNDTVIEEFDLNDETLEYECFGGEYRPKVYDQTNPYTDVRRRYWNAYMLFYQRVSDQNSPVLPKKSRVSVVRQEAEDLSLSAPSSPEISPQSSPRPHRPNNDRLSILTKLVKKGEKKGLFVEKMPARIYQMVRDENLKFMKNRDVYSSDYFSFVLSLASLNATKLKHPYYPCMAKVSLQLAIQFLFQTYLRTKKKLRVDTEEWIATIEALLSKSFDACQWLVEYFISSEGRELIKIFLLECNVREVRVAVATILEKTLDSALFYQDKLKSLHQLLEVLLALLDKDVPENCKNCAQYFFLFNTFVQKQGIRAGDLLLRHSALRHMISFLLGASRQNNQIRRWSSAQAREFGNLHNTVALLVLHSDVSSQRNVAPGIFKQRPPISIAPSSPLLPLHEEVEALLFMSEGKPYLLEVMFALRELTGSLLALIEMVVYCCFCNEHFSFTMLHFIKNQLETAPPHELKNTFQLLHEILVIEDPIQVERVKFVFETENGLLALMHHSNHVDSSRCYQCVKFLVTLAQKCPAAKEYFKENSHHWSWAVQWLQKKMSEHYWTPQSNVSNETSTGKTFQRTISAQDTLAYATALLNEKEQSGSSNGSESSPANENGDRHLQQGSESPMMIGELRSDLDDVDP
Outline: as §1

USP25 = target: T3, USP25 (UniProt Q9UHP3)
T3 sequence (whole entry): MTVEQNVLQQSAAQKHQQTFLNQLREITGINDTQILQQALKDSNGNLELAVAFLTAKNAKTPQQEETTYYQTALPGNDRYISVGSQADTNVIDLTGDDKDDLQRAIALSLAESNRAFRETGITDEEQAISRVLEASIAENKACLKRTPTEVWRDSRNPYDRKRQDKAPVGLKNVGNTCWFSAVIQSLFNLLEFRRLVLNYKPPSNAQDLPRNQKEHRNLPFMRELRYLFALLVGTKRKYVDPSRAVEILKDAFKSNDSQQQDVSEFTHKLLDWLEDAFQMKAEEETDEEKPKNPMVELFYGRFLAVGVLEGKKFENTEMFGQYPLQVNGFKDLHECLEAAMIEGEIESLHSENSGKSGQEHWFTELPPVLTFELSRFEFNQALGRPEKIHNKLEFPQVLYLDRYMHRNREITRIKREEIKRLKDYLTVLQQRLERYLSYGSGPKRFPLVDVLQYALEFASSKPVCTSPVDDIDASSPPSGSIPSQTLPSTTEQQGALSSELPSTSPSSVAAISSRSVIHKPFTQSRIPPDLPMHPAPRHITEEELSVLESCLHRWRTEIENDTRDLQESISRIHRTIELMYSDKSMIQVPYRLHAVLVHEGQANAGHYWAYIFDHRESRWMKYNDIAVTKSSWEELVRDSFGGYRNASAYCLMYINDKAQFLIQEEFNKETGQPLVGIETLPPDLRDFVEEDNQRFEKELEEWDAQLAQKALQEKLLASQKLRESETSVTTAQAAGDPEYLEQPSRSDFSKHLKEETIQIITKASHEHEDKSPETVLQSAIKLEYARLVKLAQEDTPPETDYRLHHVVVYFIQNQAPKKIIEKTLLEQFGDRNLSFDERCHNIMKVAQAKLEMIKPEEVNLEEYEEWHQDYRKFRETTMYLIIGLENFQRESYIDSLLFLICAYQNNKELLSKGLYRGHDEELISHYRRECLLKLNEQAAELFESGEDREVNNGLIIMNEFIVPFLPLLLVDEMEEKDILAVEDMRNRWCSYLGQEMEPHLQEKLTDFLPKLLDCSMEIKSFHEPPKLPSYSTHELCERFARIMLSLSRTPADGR
Outline: as §1

USP28 = target: T4, USP28 (UniProt Q96RU2)
T4 sequence (whole entry): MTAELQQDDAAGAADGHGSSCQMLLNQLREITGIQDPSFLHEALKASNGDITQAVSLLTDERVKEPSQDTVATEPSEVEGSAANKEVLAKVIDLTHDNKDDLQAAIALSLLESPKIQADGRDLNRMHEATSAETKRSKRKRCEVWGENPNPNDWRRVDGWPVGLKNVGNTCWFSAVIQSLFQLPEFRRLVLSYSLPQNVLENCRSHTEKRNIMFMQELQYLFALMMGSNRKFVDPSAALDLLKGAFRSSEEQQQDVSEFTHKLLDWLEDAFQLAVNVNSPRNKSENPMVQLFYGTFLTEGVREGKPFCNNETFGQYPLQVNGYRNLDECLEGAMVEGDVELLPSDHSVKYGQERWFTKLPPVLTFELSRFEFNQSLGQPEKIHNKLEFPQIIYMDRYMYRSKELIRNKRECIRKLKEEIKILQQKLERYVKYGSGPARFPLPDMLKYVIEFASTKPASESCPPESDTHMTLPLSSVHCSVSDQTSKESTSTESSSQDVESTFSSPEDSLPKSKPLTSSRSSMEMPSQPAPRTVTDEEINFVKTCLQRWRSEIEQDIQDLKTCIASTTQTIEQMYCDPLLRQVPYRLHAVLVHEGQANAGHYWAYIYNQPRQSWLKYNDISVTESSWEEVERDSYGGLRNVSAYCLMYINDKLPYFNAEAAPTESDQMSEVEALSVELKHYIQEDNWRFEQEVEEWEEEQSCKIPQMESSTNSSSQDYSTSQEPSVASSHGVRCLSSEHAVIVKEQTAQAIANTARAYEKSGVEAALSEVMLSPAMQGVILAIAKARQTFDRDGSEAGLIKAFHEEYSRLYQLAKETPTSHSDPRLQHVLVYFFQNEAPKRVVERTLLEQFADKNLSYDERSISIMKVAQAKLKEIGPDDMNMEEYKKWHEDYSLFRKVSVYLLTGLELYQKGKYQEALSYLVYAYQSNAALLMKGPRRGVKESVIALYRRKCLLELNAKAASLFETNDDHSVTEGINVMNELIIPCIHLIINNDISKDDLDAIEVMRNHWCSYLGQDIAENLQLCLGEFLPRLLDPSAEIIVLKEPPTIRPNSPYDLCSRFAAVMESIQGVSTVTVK
Outline: as §1

Measured: log2 ratio of Biotin-Ahx-Ub-VS probe labelling

O=C(CCl)Nc1cccc2ncccc12
inactive: USP19 -0.114 | USP22 0.19 | USP24 -0.136 | USP25 -0.527 | USP28 -0.917
